Data from PubChem BioAssay AID1159580 (chemical genetic matrix, 2015).
Hit rate of the full screen: of about 5,500 compounds, about 2,000 (36%) were called active. Another 18% or so got no clear call; they are omitted. This is one part of the list. Unmarked numbers belong to inactive results. No stated cut-off is given here; in the data, active means normalized growth mostly below about 0.91 (no sharp cut-off); inconclusive means no clear call, values can overlap the other calls; inactive means mostly above about 0.92.

Experiment: chemical genetic growth profiling, strain panel (AID 1159580);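 further: tested at 20 µM; growth read once vehicle control cultures reached saturation at 30 °C; 1 = growth at the plate median or of vehicle wells; lower values mean less growth of the strain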
Conditions: S. cerevisiae deletion strains, growth OD

## Cc1cc(C(=O)O/N=C(/N)c2ccc(C(C)(C)C)cc2)no1
Locus YAR019C, strain CDC15, active compounds read low
  normalized growth: 0.972
Locus YBL105C, strain PKC1, active compounds read low
  normalized growth: 0.979
Locus YBR135W, strain CKS1, active compounds read low
  normalized growth: 0.975
Locus YBR136W, strain MEC1, active compounds read low
  normalized growth: 0.985
Locus YBR160W, strain CDC28, active compounds read low
  normalized growth: 0.979
Locus YDL017W, strain CDC7, active compounds read low
  normalized growth: 0.993
Locus YDL028C, strain MPS1, active compounds read low
  normalized growth: 0.971
Locus YDL101C, strain DUN1, active compounds read low
  normalized growth: 0.993
Locus YDL108W, strain KIN28, active compounds read low
  normalized growth: 0.976
Locus YDL132W, strain cdc53, active compounds read low
  normalized growth: 0.975
Locus YDL214C, strain PRR2, active compounds read low
  normalized growth: 0.909
Locus YDR052C, strain DBF4, active compounds read low
  normalized growth: 0.986
Locus YDR054C, strain cdc34, active compounds read low
  normalized growth: 0.963
Locus YDR226W, strain ADK1, active compounds read low
  normalized growth: 0.983
Locus YDR477W, strain SNF1, active compounds read low
  normalized growth: 0.911
Locus YER123W, strain YCK3, active compounds read low
  normalized growth: 0.901
Locus YER133W, strain GLC7, active compounds read low
  normalized growth: 0.882
Locus YFL009W, strain cdc4, active compounds read low
  normalized growth: 0.952
Locus YFL029C, strain CAK1, active compounds read low
  normalized growth: 0.969
Locus YFR003C, strain YPI1, active compounds read low
  normalized growth: 0.986
Locus YFR019W, strain FAB1, active compounds read low
  normalized growth: 0.922
Locus YFR028C, strain CDC14, active compounds read low
  normalized growth: 0.98
Locus YGR040W, strain KSS1, active compounds read low
  normalized growth: 0.956
Locus YGR052W, strain FMP48, active compounds read low
  normalized growth: 0.958
Locus YGR092W, strain DBF2, active compounds read low
  normalized growth: 0.906
Locus YHR030C, strain SLT2, active compounds read low
  normalized growth: 0.77 (active)
Locus YHR079C, strain IRE1, active compounds read low
  normalized growth: 0.789
Locus YHR082C, strain KSP1, active compounds read low
  normalized growth: 0.939
Locus YHR205W, strain SCH9, active compounds read low
  normalized growth: 0.822
Locus YIL147C, strain SLN1, active compounds read low
  normalized growth: 0.982
Locus YJL095W, strain BCK1, active compounds read low
  normalized growth: 0.772
Locus YJL128C, strain PBS2, active compounds read low
  normalized growth: 0.938
Locus YJL157C, strain FAR1, active compounds read low
  normalized growth: 0.923
Locus YJR016C, strain ILV3, active compounds read low
  normalized growth: 0.98
Locus YJR066W, strain TOR1 (second series), active compounds read low
  normalized growth: 0.738
Locus YJR066W, strain TOR1, active compounds read low
  normalized growth: 0.722
Locus YKL048C, strain ELM1, active compounds read low
  normalized growth: 1.05
Locus YKL067W, strain YNK1, active compounds read low
  normalized growth: 0.921
Locus YKL101W, strain HSL1, active compounds read low
  normalized growth: 1.01
Locus YKL193C, strain SDS22, active compounds read low
  normalized growth: 0.978
Locus YKL203C, strain TOR2, active compounds read low
  normalized growth: 0.88
Locus YLR113W, strain HOG1, active compounds read low
  normalized growth: 0.789 (active)
Locus YLR133W, strain CKI1, active compounds read low
  normalized growth: 0.943
Locus YLR403W, strain SFP1, active compounds read low
  normalized growth: 0.852
Locus YML070W, strain DAK1, active compounds read low
  normalized growth: 0.915
Locus YMR001C, strain CDC5, active compounds read low
  normalized growth: 0.974
Locus YMR205C, strain PFK2 (second series), active compounds read low
  normalized growth: 0.916
Locus YMR277W, strain FCP1, active compounds read low
  normalized growth: 0.961
Locus YNL006W, strain LST8, active compounds read low
  normalized growth: 0.972
Locus YNL020C, strain ARK1, active compounds read low
  normalized growth: 0.942
Locus YNL161W, strain CBK1, active compounds read low
  normalized growth: 0.983
Locus YNL183C, strain NPR1, active compounds read low
  normalized growth: 0.782
Locus YNL207W, strain RIO2, active compounds read low
  normalized growth: 0.979
Locus YNL222W, strain SSU72, active compounds read low
  normalized growth: 0.969
Locus YNL307C, strain MCK1 (second series), active compounds read low
  normalized growth: 0.939
Locus YOL078W, strain AVO1, active compounds read low
  normalized growth: 0.979
Locus YOL136C, strain PFK27, active compounds read low
  normalized growth: 0.959
Locus YOR061W, strain CKA2, active compounds read low
  normalized growth: 0.93
Locus YOR119C, strain RIO1, active compounds read low
  normalized growth: 0.911
Locus YOR231W, strain MKK1, active compounds read low
  normalized growth: 0.803
Locus YOR329C, strain SCD5, active compounds read low
  normalized growth: 0.987
Locus YPL031C, strain PHO85, active compounds read low
  normalized growth: 0.901
Locus YPL153C, strain RAD53, active compounds read low
  normalized growth: 0.893
Locus YPL204W, strain HRR25, active compounds read low
  normalized growth: 0.914
Locus YPL209C, strain IPL1, active compounds read low
  normalized growth: 0.974
Locus YPL256C, strain CLN2, active compounds read low
  normalized growth: 0.884
Locus YPR025C, strain CCL1, active compounds read low
  normalized growth: 0.973
Locus YPR106W, strain ISR1, active compounds read low
  normalized growth: 0.98
Locus YPR111W, strain DBF20, active compounds read low
  normalized growth: 0.964
Strain NNK1, active compounds read low
  normalized growth: 0.999
Strain TSCII, active compounds read low
  normalized growth: 0.966
